Results: ChEMBL document CHEMBL3988442, “University of Dundee, Small-Polar-MMV Screening Library” (2021)
Among all 48,000 compounds or so, about 13,000 (27%) showed an effect of 50% or more. Some of the results follow.

system: Wolbachia pipientis; test: Anti-Wolbachia Cell-Based Screen; assay type: functional; set-up: scale not given: in the data most compounds retested in dose-response had high values; settings: 5 µM

Row | Structure (SMILES) | Percent Effect
1 | O=S(=O)(NCC(O)c1ccc(C(F)(F)F)cc1)C1CC1 (centres undefined) | -5.07%
2 | CCS(=O)(=O)N(C)C1CCN(C(=O)c2cc(C)cc(C)c2)CC1 | 4.174%
3 | c1ccc(-c2ncc(CNC3CCc4ncnn4C3)cn2)cc1 (centres undefined) | 5.444%
4 | COC(=O)NCc1ccc(NC(=O)CC2=CCCCC2)cc1 | -4.854%
5 | Cc1cncc(CN2C[C@@H](O)[C@H](Oc3ccccc3)C2)c1 | 132.9%
6 | Cc1cc(-c2cnn(CCNC(=O)c3cc[nH]n3)c2C2CC2)on1 | 115.4%
7 | CN(CCC#N)C(=O)CN1CCC(c2cc3ccccc3[nH]2)CC1 | -2.857%
8 | O=C(O)C(F)(F)F.c1csc(CN2CCCn3cnc(COCC4CC4)c3C2)n1 | -1.239%
9 | CN(Cc1nc(N2CCCC2)ncc1-c1ccncc1)C(=O)C(C)(C)C.Cl | 94.15%
10 | O=C(O)[C@@H]1CN(C(=O)c2ccc3[nH]nnc3c2)C[C@H]1c1cccc(F)c1 | 0.7419%
11 | Cc1nnc(N2CCOC(Cn3cccn3)C2)c(C#N)c1C (centres undefined) | -2.698%
12 | c1cc2ccc(N3CCN(Cc4ccc5c(c4)OCO5)CC3)nc2[nH]1 | -12.23%
13 | Cl.O=C(CCc1cccc(C2CCNCC2)n1)N1CCCCC1 | 116.4%
14 | Cc1ccnc(NCc2cccc(OCCN3CCOCC3)c2)n1 | 10.24%
15 | Cn1ccnc1CN1CCOC(C)(C(=O)N2CCOCC2)C1 (centres undefined) | 108.3%
16 | Cn1cc(Br)c(=O)c(NS(=O)(=O)c2ccc(F)cc2)c1 | -3.18%
17 | Cc1nc2cc(O)nn2c(C)c1CCC(=O)NCCCC(C)C | 90.92%
18 | O=S(=O)(c1cccc(F)c1)N1C[C@@H]2COC[C@]2(COCC2CC2)C1 | -1.949%
19 | CC(C)N1CCCC(C(=O)NCc2noc(Cc3ccccc3)n2)C1 (centres undefined) | -0.7063%
20 | CSc1cccc(CN(C)C(=O)C2CC(=O)N(CCN(C)C)C2)c1 (centres undefined) | 0.2115%
21 | CN(C)C(C(=O)N1CC(c2ccccn2)C1)c1ccc2c(c1)OCO2 (centres undefined) | -10.36%
22 | CCCN(CC1CC1)C(=O)Nc1ccc(N2CCSCC2)cc1C | -17.78%
23 | COc1ccc(CCCC(=O)N2CCCC(n3cncn3)C2)cc1 (centres undefined) | -28.74%
24 | CN1CCC(NC(=O)Nc2ccc(F)c(Br)c2)C1=O (centres undefined) | -1.465%
25 | CC(C)CN1CCc2[nH]cnc2C12CCN(C(=O)c1cnn(C)c1)CC2 | 18.71%
26 | CO[C@@H]1CCN(C(=O)Cc2cccc(F)c2)[C@H]1Cc1cccnc1.O=C(O)C(F)(F)F | 114.6%
27 | O=S(=O)(c1ccc(Cl)cc1)N1CCN(CCCn2ccnc2)CC1 | -9.759%

Row | Structure (SMILES) | Percent Effect
28 | CN(C)c1ncccc1CNC(=O)NCc1ccc(Cl)s1 | 103.5%
29 | COCCN(CC1CCCO1)C(=O)CCNC(=O)c1ccccc1F (centres undefined) | 6.163%
30 | O=C(NCCN1CCNC1=O)c1cc(-c2ccc(O)cc2)n[nH]1 | 6.287%
31 | CN(C)CCN1CC2(CCCN(c3ncc(Cl)cc3F)C2)CCC1=O (centres undefined) | 4.533%
32 | CNC(=O)c1ccc(-c2ccc(CNC(=O)COC)cc2)nc1C | 125.2%
33 | COc1cccc(OCCc2nc3c(cc2C(N)=O)CCC3)c1 | 92.52%
34 | O=C(NCc1ccoc1)c1ccc(C2CCCN2CC2CCOCC2)s1 (centres undefined) | -3.898%
35 | Fc1cccc(CN2CCC(c3noc(-c4ccccn4)n3)CC2)c1F | 179%
36 | CN(C)Cc1cc(=O)n2c(n1)CN(C(=O)Cc1cccs1)CCC2.O=C(O)C(F)(F)F | 4.562%
37 | CCc1ccc(C(=O)N2CCC3(CCC(=O)N(CCN(C)C)C3)CC2)[nH]1 | -7.538%
38 | COc1ccc(CN2CC[C@H]3O[C@@H](C(=O)NCC4CC4)CC[C@H]32)cc1.O=C(O)C(F)(F)F | 93.13%
39 | COc1ccc(OCC(=O)NS(=O)(=O)c2ccc(Cl)s2)cc1 | 9.961%
40 | COc1cccc(N2CCN(C(=O)C(OC)c3ccccc3)CC2=O)c1 (centres undefined) | 13.04%
41 | c1cc(-c2noc([C@@H]3Cc4nc[nH]c4CN3)n2)ccn1 | -6.71%
42 | Cc1cc(C)n(C2CN(CC(=O)N3CCOCC3)C2)n1 | -1.985%
43 | COCC(=O)N1CCC2(CCN(Cc3ccccn3)CC2)CC1 | -21.07%
44 | O=C1OC2(CCNCC2)CN1CC(=O)N1CCCC1c1nccs1 (centres undefined) | 1.843%
45 | COc1cc(N(C)Cc2cccc(-n3cccn3)c2)nc(N)n1 | -41.52%
46 | Nc1nccc(NCc2cc3n(n2)CCCN(C2CCCCC2)C3)n1 | 13.65%
47 | Cn1cccc1C(=O)N1CCCN(CCCc2ccccc2)CC1 | 5.768%
48 | CC(c1ccc(-c2cnc(N)nc2)cc1)N1CCOCC1 (centres undefined) | 42.28%
49 | CCn1cc(NC(=O)C2CCN(Cc3nc(C(C)C)no3)CC2)cn1 | 89.67%
50 | Cc1nnc(SC2CCN(c3sccc3C#N)C2=O)s1 (centres undefined) | 109.2%
51 | COc1cccc(CN(C)C(=O)c2csc(-c3nnc[nH]3)n2)c1 | 94.98%
52 | CCCOc1ccc(CNC(=O)N2CCC(C(N)=O)C2)cc1 (centres undefined) | 0.5279%
53 | O=C(CC1CC1)NC1CCc2c(ccc(=O)n2CC2CC2)C1 (centres undefined) | -16.88%
54 | O=C(NCCc1cccs1)[C@H]1CO[C@H]2CCN(C3CCC3)C[C@H]2C1.O=C(O)C(F)(F)F | 119.1%
